Assay outcomes (PubChem BioAssay)
Shown is part of a subset that was picked to be rich in hits.
14-3-3g Raf = modulators of 14-3-3 gamma protein binding, primary screen, biochemical, fluorescence polarization; FP, 14-3-3gamma / TMR-pS259-Raf peptide binding; inhibition, % at 40 µM; 0.19% of 160,000 active; in the data active means inhibition above about 30%
Target sequence (P61981 whole entry, looked up): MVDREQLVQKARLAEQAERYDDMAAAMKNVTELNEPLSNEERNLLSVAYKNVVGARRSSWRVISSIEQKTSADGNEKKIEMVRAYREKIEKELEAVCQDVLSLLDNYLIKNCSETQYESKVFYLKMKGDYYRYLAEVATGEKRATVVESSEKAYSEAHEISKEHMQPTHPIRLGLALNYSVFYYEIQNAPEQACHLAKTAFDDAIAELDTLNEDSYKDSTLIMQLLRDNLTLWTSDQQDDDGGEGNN
A number is an active result; . = inactive; + = active, no number.

SMILES	14-3-3g Raf
CC1CCN(CC(C)CNC(=O)C2(O)c3cc(Br)ccc3NC(=O)N2c2ccccc2)CC1 (stereo not given)	.
COc1cc(C2Nc3ccc4ccccc4c3C3=C2C(=O)CC(C)(C)C3)cc(Br)c1O (stereo not given)	.
O=C(O)c1ccc2c(c1)C1C=CCC1C(c1ccccn1)N2 (stereo not given)	62
c1ccc(COCCOCCN2CCOCCOCCOCCOCCOCC2)cc1	119
O=C(Oc1ccc(C2CCCCC2)cc1)c1ccccc1F	31
Cc1ccc(CSc2nc3ccccc3o2)cc1	.
N#CC1=C(N)OC2=C(C(=O)CCC2)[C@]12C(=O)N(CC(N)=O)c1ccccc12	.
C=CCSc1nnc2c(n1)OC(c1cccc(F)c1)Nc1ccccc1-2 (stereo not given)	.
COc1ccc(NC(=O)C2=C(C)Nc3ncnn3C2c2ccc(OC)c(OC)c2OC)cc1 (stereo not given)	.
O=C(Nc1ccccc1)c1cc2ccccc2c(C=Nc2ccc(Cl)cc2)c1O	.
O=C(O)c1ccc(NC2=C(N3CCOCC3)C(=O)c3ccccc3C2=O)cc1	56
CC(=O)C1=C(C)NC2(O)c3ccccc3C(=O)C12O (stereo not given)	.
O=C(c1ccc2nc3cc(Cl)ccc3c(=O)n2c1)N1CCN(c2cccc(C(F)(F)F)c2)CC1	.
CCOC(=O)C1=C(C)NC2=C(C(=O)C(C(=O)OC)C(C)C2)C1c1ccc(OC)c(Br)c1 (stereo not given)	.
CCOc1ccc(N=Cc2c(O)c(C(=O)Nc3ccccc3OC)cc3ccccc23)cc1	59
CCCCCCCNc1c2c3c(cccc3n(C)c1=O)C(=O)c1ccccc1-2	.
CCOc1ccc2c(c1)sc(=NC(=O)c1ccc(S(=O)(=O)N3CCCC3)cc1)n2CC	.
O=C(Nc1ccc2c(c1)C(=O)c1ccccc1C2=O)c1ccc(Br)cc1	.
COc1ccc(C2=NN(CCC(=O)NC3CCCC(C)C3C)C(=O)CC2)cc1 (stereo not given)	.
COc1ccc(N2CCN(C(=O)CCn3c(=O)[nH]c4ccsc4c3=O)CC2)cc1	.
COc1ccccc1Nc1c2c(nc3ccc(Cl)cc13)CCC2	.
CCS(=O)(=O)N1N=C(c2ccc(NS(C)(=O)=O)cc2)CC1c1ccc(F)cc1 (stereo not given)	92
CCOc1ccc(-c2nc3cc(N=Cc4c(O)ccc5ccccc45)ccc3o2)cc1	.
COc1ccc2nc(NC(=O)c3cc4c(=O)n(C)c5ccccc5c4s3)sc2c1	.
CCOC(=O)CSc1nc(-c2ccccc2)cc(-c2ccc(Cl)cc2)c1C#N	.
SMILES	14-3-3g Raf
O=[N+]([O-])c1nn(-c2ccc3c(c2)OCCO3)n(O)c1=NCCc1ccccc1	.
CCOc1ccc(C=Cc2nc3ccccc3n2S(=O)(=O)c2cccc(Cl)c2)cc1	.
CC(C)CCn1c(NC2CCCCC2)nc2c1c(=O)[nH]c(=O)n2C	.
COc1ccc(N2CCN(CCNC(=O)c3cccn4c(=O)c5cc6ccccc6cc5nc34)CC2)cc1	179
CCCCOc1ccc(NC2=C(N3CCOCC3)C(=O)c3ccccc3C2=O)cc1	.
COc1cc(NC(=O)c2sc3ccccc3c2Cl)c(OC)cc1NC(=O)c1ccccc1	.
CCN1/C(=C/c2ccc3ccccc3[n+]2CC)Sc2ccc(C)cc21	.
Nc1cc(OC(=O)c2ccccc2Cl)nn1S(=O)(=O)c1ccc(F)cc1	.
COc1ccc2nc3sc(C(=O)NCCN(C)Cc4ccccc4)cc3cc2c1	.
CN(C)S(=O)(=O)N1CCCc2ccccc21	.
CC(C(=O)N1CCOCC1)N1C(=O)c2ccccc2C1=O (stereo not given)	.
Cc1ccc(NC(=O)CN2CCN(C(=O)c3ccco3)CC2)cc1F	.
CCOc1cc(C2c3c(-c4ccc(OC)cc4)n[nH]c3C(=O)N2c2ccc(Br)cc2)ccc1O (stereo not given)	.
